12-LOX inh: inhibitors of human 12S-lipoxygenase ALOX12. 580,000 tested, 1.1% active. Potency, µM (highest dose often 108 µM), hits mostly inhibitors. purified 12hLO, xylenol orange hydroperoxide absorbance. P18054
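Purified human 12hLO (150 nM final) in 25 mM Hepes, 0.01% Triton X-100, pH 7.0 was preincubated 15 min at room temperature with compound. Then 40 uM arachidonic acid was added, 30 min. Hydroperoxide was read by Fe-XO absorbance ratio 573/405 nm.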
G9a block: G9a (human) methyltransferase inhibition; G9a H3K9 monomethylation, AlphaScreen, 2 h; Potency, µM (highest dose often 102 µM), usual class: inhibitors; 350,000 tested, 8.8% active; AID 504332; further: nearly all actives have a fitted effect of over 75% in size
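Enzyme 20 nM + cpd, 15 min RT; add b-H3K9 pep 500 nM / SAM 20 uM; 2 h RT; anti-H3K9me1 Ab 0.5 ug/mL + SA donor / anti-rabbit acceptor beads 20 ug/mL each, 10 min; AlphaScreen read.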
HP1b binding inh: blocks HP1-beta chromodomain binding to methylated histone tails; AID 540317; Potency, µM (top dose mostly 114 µM), actives largely listed as inhibitors; AlphaScreen HP1-beta / biotin-H3K9me3 peptide binding; 390,000 tested, 0.56% active; further: nearly all actives have a fitted effect of over 70% in size
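Compound inhibition of the preformed complex between 50 nM HP1-beta and 50 nM biotinylated H3K9me3 peptide was read by AlphaScreen. Buffer was PBS pH 7.4 with 0.01% Tween-20. Incubations ran 30 min at room temperature, with 10 ug/mL donor/acceptor beads.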
Sfp inh: Sfp phosphopantetheinyl transferase inhibition. Q9F4F7. Biochemical Sfp PPTase activity, qHTS. Potency, µM, hits mostly inhibitors. 310,000 tested, 3.5% active. AID 1490;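 further: the enzyme is Sfp with the accession as filed and its product quenches rhodamine fluorescence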
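Fluorescence-quenching assay with 15 nM Sfp, 5 uM rhodamine-CoA and 12.5 uM BHQ-2-labelled ybbR peptide in pH 7.6 Hepes/MgCl2 buffer. Enzyme was pre-incubated with compound for 15 min at room temperature. Rate was taken from the 30-min fluorescence change (525/598 nm).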
JMJD2A Tudor inh: inhibitors of human JMJD2A Tudor domain; O75164; AlphaScreen JMJD2A-Tudor / H3K4me3 peptide binding; Potency, µM (highest dose often 114 µM), usual class: inhibitors; 390,000 tested, 4.4% active; AID 504339; further: nearly all actives have a fitted effect of over 50% in size
BAZ2B inh: blocks human BAZ2B; Q9UIF8; AlphaScreen BAZ2B-H3K14Ac peptide displacement; Potency, µM (doses to about 114 µM), most hits filed as inhibitors; 360,000 tested, 4.4% active; further: nearly all actives have a fitted effect of over 60% in size
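In this displacement format the biotinylated H3(5-23) peptide acetylated at Lys14 serves as ligand at 50 nM, with BAZ2B at 50 nM in PBS pH 7.4 containing 0.01% Tween-20. Donor and acceptor beads are 10 ug/mL final.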
A number is an active result; – = inactive; ? = inconclusive; · = no result given; [ ] = dose if it differs, or a comment. An excerpt weighted towards active compounds, which were near 8.7% of everything screened. The call rests on the fitted dose curve; in most records, active means well fitted curve in the direction sought with a large enough effect; inconclusive means small, poorly fitted or top-dose-only effect, or another doubt; inactive means no such curve, though single readings can be large; an effect the other way counts as inactive or inconclusive.

SMILES	12-LOX inh	G9a block	HP1b binding inh	Sfp inh	JMJD2A Tudor inh	BAZ2B inh
Cc1[nH]c(=S)c(C#N)c(-c2ccccc2)c1C(=O)Nc1ccccc1	?	?	–	28µM	79µM	–
Cn1c(=O)[nH]c2c(nc(-c3ccc(Cl)cc3)n2CCc2ccccc2)c1=O	–	·	·	·	·	·
O=C(NC(=S)N1CCCCC1CO)c1cccs1 (stereo not drawn)	–	·	–	·	2.82µM	·
CCOC(=O)C1CCCN(C(=O)c2ccc3[nH]c4c(c3c2)CC(C)CC4)C1 (stereo not drawn)	–	?	?	·	?	50µM
Cc1cc(C)c[n+](CC(=O)c2ccc(-c3ccccc3)cc2)c1	–	50µM	–	–	–	–
COc1ccc(N2CCN(C(=O)c3ccc4c(c3)NC(=O)C(CSCc3ccc(C)cc3)N4)CC2)cc1 (stereo not drawn)	·	7.94µM	·	39.8µM	·	?
COc1cccc(C(=O)N/N=C/c2ccc(Oc3ccc([N+](=O)[O-])cn3)c(OC)c2)c1	?	?	–	–	–	–
O=C1N(c2ccccc2)C[C@H]2CN(Cc3ncc[nH]3)CCN12	–	·	·	·	·	·
CCC(C)(C(=O)NC1CCCC1)N(Cc1cccs1)C(=O)CNC(=O)c1ccccc1 (stereo not drawn)	–	·	·	·	·	·
O=c1oc2ccc3ccccc3c2cc1-c1nc2c(s1)CCc1ccccc1-2	·	·	–	·	–	·
C[C@@H]1C(=O)O[C@H]2[C@H]1CC[C@@]1(C)Cc3sc(Nc4cccnc4)nc3[C@@H](C)[C@H]21	–	·	·	·	·	·
O=C1CSC(=S)N1/N=C/c1cc(Br)c(O)c(Br)c1	·	39.8µM	–	?	15.8µM	35.5µM
CCOC(=O)N/N=C/c1ccc(F)cc1F	–	–	–	–	–	–
O=C(Nc1cnn(Cc2ccc(F)cc2)c1)c1cnn2c(C(F)F)cc(-c3ccccc3)nc12	–	·	–	14µM	–	–
CCOc1ccc(OCCOCCNCCOC)cc1	–	?	–	–	10µM	–
O=C(Nc1ccccc1C(=O)O)c1cccc(N2C(=O)c3ccccc3C2=O)c1	?	–	–	–	–	–
O=C(O)c1ccccc1-c1ccc(/C=C/c2cc(C(F)(F)F)[nH]c(=O)n2)o1	?	39.8µM	–	–	–	?
c1coc(Cn2c(SCc3nc4ccccc4[nH]3)nnc2-c2cccs2)c1	–	50.1µM	–	–	–	–
Cc1cccc(NC(=O)c2cnn(-c3ccc(F)cc3)c2C2CCNCC2)c1C	–	35.5µM	–	–	–	–
COc1cccc(-n2c(-c3ccc4[nH]c(C)c(C)c4c3)n[nH]c2=S)c1	?	·	–	?	?	?
COc1ccc(C(=O)/C=C/c2cn(CC(O)CN3CCc4ccccc43)c3ccccc23)cc1 (stereo not drawn)	?	?	–	·	22.4µM	?
S=C1NC2(CCCC2)Nc2ccccc21	?	11.2µM	–	–	–	?
N=c1sccn1CC(=O)Nc1ccc(SC(F)F)cc1	?	50µM	–	–	–	–
CC(=O)NC1C(=O)N(CCOc2ccccc2)c2ccccc21 (stereo not drawn)	–	·	·	·	·	·
N#Cc1c(/N=C/c2ccco2)oc(-c2ccccc2)c1-c1ccccc1	?	?	–	–	28.2µM	–
SMILES	12-LOX inh	G9a block	HP1b binding inh	Sfp inh	JMJD2A Tudor inh	BAZ2B inh
CCC(NC(=S)NCc1ccc(F)cc1)c1ccc(C(C)C)cc1 (stereo not drawn)	?	–	–	–	–	–
O=C(O)c1c[nH]c2c(C(F)(F)F)cccc2c1=O	–	35.5µM	–	–	25.1µM	?
Cc1nn(C)c(C)c1CCCN(C)C(=O)C1N(C(C)C)C(=O)C12CCCC2 (stereo not drawn)	–	·	·	·	·	·
Cc1c(N=c2scc(-c3ccccc3)n2CCO)c(=O)n(-c2ccccc2)n1C	–	?	–	–	–	–
Cc1ccccc1N1CCN(Cc2cc3c(cc2[N+](=O)[O-])OCO3)CC1	–	·	–	–	–	?
OCc1c[nH]c(=S)n1CCOc1cccc(C(F)(F)F)c1	?	?	–	?	22µM	–
Cc1nc(C2CC(O)C2)cc(N2CCN(CCc3ccccc3)CC2)n1 (stereo not drawn)	–	·	·	·	·	·
COC(CNC(=O)c1ccc(-n2c(=S)[nH]c3ccccc3c2=O)cc1)OC	–	?	–	–	–	?
O=C(N=Nc1c(O)[nH]c2ccc(Br)cc12)c1ccccc1-n1cccc1	–	25.1µM	?	–	15.8µM	31.6µM
Cc1onc(-c2ccccc2Cl)c1C(=O)NCC(=O)O	–	–	–	–	–	–

High-throughput results (PubChem BioAssay)
